From PubChem BioAssay (NCATS)
Inconclusive results are not listed. A number with no mark means an inactive call. Calls of active or inactive are those of the source. Calls follow the shape of the dose curve; as a rule, active = well fitted curve in the direction sought with a large enough effect; inconclusive = small, poorly fitted or top-dose-only effect, or another doubt; inactive = no such curve, though single readings can be large; an effect the other way counts as inactive or inconclusive.

Legend:
Tov-21-G = experiment: Primary qHTS to identify gynecologic anti-cancer compounds using libraries of approved drugs and bioactive compounds (AID 1345084); conditions: Gynecologic cancer cell panel viability, ATPlite luminescence, 48 h; series mostly up to 57.5 µM; also: nearly all actives have a fitted effect of over 55% in size
In short: (§1)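 Cells, 1,000 per well, were allowed to settle for 16 h at 37 C before compound addition. Five concentrations were tested for 48 h, and viability was read by ATPlite luminescence after 15 min at room temperature.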

Tov112D = experiment: as above; conditions: Gynecologic cancer cell panel viability, ATPlite luminescence, 48 h; series mostly up to 57.5 µM
In short: as §1

[1] = Drug repurposing screens with cells derived from glioblastoma tumor samples (AID 1345199); conditions: GBM patient neurospheres viability, ATP luminescence, 48 h; also: nearly all actives have a fitted effect of over 40% in size; also: potency is read from the fitted curve at half-maximal effect
In short: (§2)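 Primary testing used CD133+ neurospheres from four GBM patients, seven concentrations, 48 h exposure and ATP-based viability; confirmation added three slower-growing patient lines.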

astro = experiment: as above; conditions: viability, ATP luminescence, 48 h; series mostly up to 45.9 µM
In short: as §2

[2] = at 20 µM (top of the series), tumour line C
[3] = at 21.2 µM (top of the series), tumour line B
[4] = at 21.2 µM (top of the series), tumour line D
[5] = at 45.9 µM (top of the series), tumour line B
[6] = at 45.9 µM (top of the series), tumour line D
[7] = at 46 µM (top of the series), tumour line A
[8] = at 46.1 µM (top of the series), tumour line C
[9] = at 21.3 µM (top of the series), tumour line A
% is scaled to controls: 0 for no effect and ±100 for the full control effect.

## CN(C(=O)CN(CCO)CC(=O)N(C)C(C)(C)Cc1ccccc1)C(C)(C)Cc1ccccc1
Tov-21-G
  Potency: inactive
Tov112D
  Potency: inactive
[1]; [2]
  activity, negative = cell killing: 7.73%
[1]; [3]
  activity, negative = cell killing: -8.65%
[1]; [4]
  activity, negative = cell killing: -0.577%
[1]; tumour line A
  Potency: 10 µM (active)
astro
  Potency: inactive

## CCOC(=O)[C@H](CCc1ccccc1)N[C@@H](C)C(=O)N1Cc2ccccc2C[C@H]1C(=O)O
Tov-21-G
  Potency: inactive
Tov112D
  Potency: inactive
[1]; [5]
  activity, negative = cell killing: -8.88%
[1]; [6]
  activity, negative = cell killing: -11.4%
[1]; [7]
  activity, negative = cell killing: -15.3%
[1]; [8]
  activity, negative = cell killing: 11.9%
astro
  Potency: inactive

## CCCCC1=NC2(CCCC2)C(=O)N1Cc1ccc(-c2ccccc2-c2nn[nH]n2)cc1
Tov-21-G
  Potency: inactive
Tov112D
  Potency: inactive
[1]; [5]
  activity, negative = cell killing: -9.67%
[1]; [6]
  activity, negative = cell killing: -0.133%
[1]; [7]
  activity, negative = cell killing: -12.9%
[1]; [8]
  activity, negative = cell killing: 8.98%
astro
  Potency: inactive

## O=C1OCCN1/N=C/c1ccc([N+](=O)[O-])o1
Tov-21-G
  Potency: inactive
Tov112D
  Potency: inactive
[1]; [5]
  activity, negative = cell killing: 4.9%
[1]; [6]
  activity, negative = cell killing: -7.13%
[1]; [7]
  activity, negative = cell killing: -29.3%
[1]; [8]
  activity, negative = cell killing: 4.37%
astro
  Potency: inactive

## COc1cccc(OC)c1C(=O)N[C@@H]1C(=O)N2[C@@H]1SC(C)(C)[C@@H]2C(=O)O
Tov-21-G
  Potency: inactive
Tov112D
  Potency: inactive
[1]; [5]
  activity, negative = cell killing: -0.637%
[1]; [6]
  activity, negative = cell killing: -7.13%
[1]; [7]
  activity, negative = cell killing: -15.4%
[1]; [8]
  activity, negative = cell killing: 14.7%
astro
  Potency: inactive

## CN1CCC[C@@H]1c1cccnc1
Tov-21-G
  Potency: inactive
Tov112D
  Potency: inactive
[1]; [5]
  activity, negative = cell killing: -7.48%
[1]; [6]
  activity, negative = cell killing: -12.9%
[1]; [7]
  activity, negative = cell killing: -29.1%
[1]; [8]
  activity, negative = cell killing: -0.391%
astro
  Potency: inactive

## OC[C@@H](O)[C@@H](O[C@@H]1O[C@H](CO)[C@H](O)[C@H](O)[C@H]1O)[C@H](O)[C@@H](O)CO
Tov-21-G
  Potency: inactive
Tov112D
  Potency: inactive
[1]; [5]
  activity, negative = cell killing: -6.48%
[1]; [6]
  activity, negative = cell killing: -4.42%
[1]; [7]
  activity, negative = cell killing: -40.2%
[1]; [8]
  activity, negative = cell killing: -3.02%
astro
  Potency: inactive

## CCn1cc(C(=O)O)c(=O)c2cnc(N3CCCC3)nc21
Tov-21-G
  activity change, negative = cytotoxicity: 5.91% [at 11.6 µM]
Tov112D
  activity change, negative = cytotoxicity: 5.36% [at 11.6 µM]
[1]; [2]
  activity, negative = cell killing: -8.14%
[1]; [3]
  activity, negative = cell killing: -5.2%
[1]; [4]
  activity, negative = cell killing: -3.67%
[1]; [9]
  activity, negative = cell killing: -24.5%
astro
  Potency: inactive

## NCCC(O)(P(=O)(O)O)P(=O)(O)O
Tov-21-G
  Potency: inactive
Tov112D
  Potency: inactive
[1]; [5]
  activity, negative = cell killing: -6.03%
[1]; [6]
  activity, negative = cell killing: -13.5%
[1]; [7]
  activity, negative = cell killing: -19.5%
[1]; [8]
  activity, negative = cell killing: -12.2%
astro
  Potency: inactive

## CC1(C)O[C@@H]2C[C@H]3[C@@H]4C[C@H](F)C5=CC(=O)CC[C@]5(C)[C@H]4[C@@H](O)C[C@]3(C)[C@]2(C(=O)CO)O1
Tov-21-G
  Potency: inactive
Tov112D
  Potency: inactive
[1]; [2]
  activity, negative = cell killing: -16.9%
[1]; [3]
  activity, negative = cell killing: -8.1%
[1]; [4]
  activity, negative = cell killing: -28%
[1]; [9]
  activity, negative = cell killing: -15.3%
astro
  Potency: inactive

## C[C@H]1[C@H](NC(=O)/C(=N/OC(C)(C)C(=O)O)c2csc(N)n2)C(=O)N1S(=O)(=O)O (stereo in doubt)
Tov-21-G
  Potency: inactive
Tov112D
  Potency: inactive
[1]; [2]
  activity, negative = cell killing: -1.55%
[1]; [3]
  activity, negative = cell killing: -2.78%
[1]; [4]
  activity, negative = cell killing: 9.37%
[1]; [9]
  activity, negative = cell killing: -17.3%
astro
  Potency: inactive

## CCOC(=O)n1ccn(C)c1=S
Tov-21-G
  Potency: inactive
Tov112D
  Potency: inactive
[1]; [2]
  activity, negative = cell killing: 6.23%
[1]; [3]
  activity, negative = cell killing: -8.85%
[1]; [4]
  activity, negative = cell killing: 1.59%
[1]; [9]
  activity, negative = cell killing: -18.4%
astro
  Potency: inactive

## NC(=O)c1cc[n+](CC2=C(C(=O)[O-])N3C(=O)[C@@H](NC(=O)Cc4cccs4)[C@H]3SC2)cc1
Tov-21-G
  Potency: inactive
Tov112D
  Potency: inactive
[1]; [2]
  activity, negative = cell killing: -2.18%
[1]; [3]
  activity, negative = cell killing: -10.7%
[1]; [4]
  activity, negative = cell killing: -13.1%
[1]; [9]
  activity, negative = cell killing: -27.6%
astro
  Potency: inactive

## NC(CO)(CO)CO
Tov-21-G
  Potency: inactive
Tov112D
  Potency: inactive
[1]; [5]
  activity, negative = cell killing: -1.58%
[1]; [6]
  activity, negative = cell killing: 6.44%
[1]; [7]
  activity, negative = cell killing: -13.6%
[1]; [8]
  activity, negative = cell killing: 0.171%
astro
  Potency: inactive

## CCCCS(=O)(=O)N[C@@H](Cc1ccc(OCCCCC2CCNCC2)cc1)C(=O)O
Tov-21-G
  Potency: inactive
Tov112D
  Potency: inactive
[1]; [5]
  activity, negative = cell killing: -17.7%
[1]; [6]
  activity, negative = cell killing: -22%
[1]; [8]
  activity, negative = cell killing: -12.3%
[1]; tumour line A
  Potency: 11.2 µM (active)
astro
  Potency: inactive

## OCc1ccccc1O
Tov-21-G
  Potency: inactive
Tov112D
  Potency: inactive
[1]; [5]
  activity, negative = cell killing: -10.5%
[1]; [6]
  activity, negative = cell killing: -12.8%
[1]; [7]
  activity, negative = cell killing: -23.4%
[1]; [8]
  activity, negative = cell killing: -1.35%
astro
  Potency: inactive

## NCCCC[C@H](N[C@@H](CCc1ccccc1)C(=O)O)C(=O)N1CCC[C@H]1C(=O)O
Tov-21-G
  Potency: inactive
Tov112D
  Potency: inactive
[1]; [2]
  activity, negative = cell killing: 16.9%
[1]; [3]
  activity, negative = cell killing: -0.103%
[1]; [4]
  activity, negative = cell killing: -3.03%
[1]; [9]
  activity, negative = cell killing: 10.9%
astro
  Potency: inactive

## CCN1CCCC1=O
Tov-21-G
  Potency: inactive
Tov112D
  Potency: inactive
[1]; [5]
  activity, negative = cell killing: -8.97%
[1]; [6]
  activity, negative = cell killing: 9.06%
[1]; [7]
  activity, negative = cell killing: -27.1%
[1]; [8]
  activity, negative = cell killing: 2.13%
astro
  Potency: inactive

## OC(CCN1CCCCC1)(c1ccccc1)c1ccccc1
Tov-21-G
  Potency: inactive
Tov112D
  Potency: inactive
[1]; [5]
  activity, negative = cell killing: -13.7%
[1]; [6]
  activity, negative = cell killing: -5.27%
[1]; [8]
  activity, negative = cell killing: 4.07%
[1]; tumour line A
  Potency: 12.6 µM (active)
astro
  Potency: inactive
